Measurements reported in PubChem BioAssay AID1508622 (National Center for Advancing Translational Sciences (NCATS), 2021).
Activity calls are given as the source filed them. A call without a number means that no potency is given here. The call rests on the fitted dose curve; in most records, active means well fitted activation curve with a large enough effect; inconclusive means small, poorly fitted or top-dose-only effect; inactive means no such curve, though single readings can be large or run the other way.

Test: Confirmatory qHTS for Identification of Small Molecule Activators of Huntingtin-Antisense Promoter Activity
Conditions: HEK293 HTT-AS promoter firefly luciferase reporter, 24 h; series mostly up to 57.5 µM
How it was run: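 HEK293 luciferase reporter cells, 2,500/well, cultured 24 h, then exposed to compounds at up to 57.5 uM final for 24 h at 37C. Firefly luciferase luminescence read; normalized to vehicle (0%) and zero RLU (-100%).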
Potency means the concentration at half of the fitted maximal effect.

Structure (SMILES)	Potency
CC1CCCCN1S(=O)(=O)c1ccc2c(c1)oc(=O)n2CC(=O)Nc1ccc(Cl)cc1 (stereo not drawn)	inactive
COc1ccc(NS(=O)(=O)c2ccc3c(c2)CC(C)N3C(=O)C2CCC2)cc1OC (stereo not drawn)	inactive
CC(=O)N1CCc2c(sc(NC(=O)CSc3ccccc3)c2-c2nc3ccccc3s2)C1	inactive
CCc1cccc2sc(N3CCN(C(=O)c4cc5ccccc5cc4OC)CC3)nc12	inactive
COc1cc(OC)c(OC)cc1/C=C/c1nc2cc3ccccc3cc2c(=O)n1-c1ccc(F)c(Cl)c1	inactive
CC(C)(C)C(=O)NCCc1nc2ccccc2n1CCCCOc1ccccc1	inactive
CCN(CC)c1ccc(NC(=O)COCc2cc(-c3ccc4c(c3)OCO4)on2)c(C)c1	inactive
CCCCCNS(=O)(=O)c1ccc(N2CCCCS2(=O)=O)cc1	inactive
CN(C)C(=O)COC(=O)Cc1ccc(OC(=O)c2ccc(N=C(N)N)cc2)cc1	inactive
CCCCOc1ccc(C(=O)Nc2ccc3c(c2)CCCN3C(=O)c2cccs2)cc1	inactive
COc1ccc(CNC(=O)c2c(Nc3ccccc3C)sc(C(=O)c3ccccc3)c2N)cc1	inactive
O=C(CSc1nc(-c2cccc(F)c2)[nH]c1-c1ccccc1)Nc1ccc2c(c1)OCCO2	inactive
CCc1ccc2c(c1)-c1ccccc1S(=O)(=O)N2CC(=O)N1CCC(C)CC1	12 µM (active)
CN(CC(=O)Nc1ccc(OC(F)(F)F)cc1)S(=O)(=O)c1ccc2c(c1)CCC(=O)N2	inactive
Cc1ccc(Cl)cc1-n1ncc2c(NCCCc3ccccc3)ncnc21	inactive
FC(F)(F)c1cccc(Nc2nc3nonc3nc2Nc2ccc(Cl)cc2)c1	inactive
Cc1cccc(N2CCN(C(=O)c3ccc4c(c3)CCN4S(=O)(=O)c3ccccc3)CC2)c1C	inactive
CCN(CC)S(=O)(=O)c1ccc(C(=O)NCCSc2c(-c3ccc(OC)cc3)[nH]c3ccccc23)cc1	inactive
Cc1cccc(CCNC(=O)c2c[nH]c3ccc(S(=O)(=O)Nc4ccccc4F)cc3c2=O)c1	inactive

Structure (SMILES)	Potency
COc1ccc(CCNC(=O)c2cc3sccc3n2Cc2ccc(Cl)cc2)cc1OC	inactive
CCS(=O)(=O)NCCc1sc2nc(-c3ccc(OC)cc3)nn2c1C	inactive
O=C(Nc1cccc(F)c1)c1cnc2sc(N3CCCC3)nn2c1=O	inactive
CC(=O)N1CCCc2cc(S(=O)(=O)N3CCCC(C(=O)N4CCN(c5ccccc5)CC4)C3)ccc21 (stereo not drawn)	inactive
CC(=O)C1=C(c2ccc(Cl)c(Cl)c2)N(C(C)=O)n2c(C)nnc2S1	inactive
Cc1cc(C)cc(NC(=O)Nc2cccs2)c1	3.38 µM (active)
Cc1ccc(-c2cn3nc(N4CCCC(C(=O)Nc5ccc(F)cc5)C4)sc3n2)cc1 (stereo not drawn)	inactive
Cc1ccccc1OCC(=O)NCC(c1ccc(Cl)cc1)N1CCOCC1 (stereo not drawn)	inactive
COc1ccc(CCNC(=O)c2ccc3c(c2)CCN3S(=O)(=O)c2ccc(C)cc2)cc1	inactive
Cc1cc(Cl)ccc1OCC(=O)N1CCC(c2nc3ccccc3s2)CC1	inactive
COc1ccc(NC(=O)C(=O)NCC(c2cccnc2)N2CCc3ccccc3C2)cc1 (stereo not drawn)	inactive
COc1ccc(Cl)cc1C1CC(=O)Nc2cc3c(cc21)OCCO3 (stereo not drawn)	inactive
CCN(Cc1ccccc1)C(=O)C1CCC(CNS(=O)(=O)c2ccc3c(c2)CCCC(=O)N3)CC1 (stereo not drawn)	inactive
O=S(=O)(Nc1ccc(OC(F)(F)F)cc1)c1ccc(N2CCCCS2(=O)=O)cc1	inactive
CC(C)c1ccc(Nc2c(-c3ccccn3)nc3ccccn23)cc1	inactive
CCN(C(=O)CSc1nc(-c2ccccc2)no1)c1cccc(C)c1	inactive
COc1ccc(-c2cccc(NS(=O)(=O)c3cc(C)c(OC)c(C)c3C)c2)nn1	inactive
CCCC(=O)Nc1nnc(SCc2cc(=O)c3ccc(C)cc3[nH]2)s1	inactive
Cc1ccccc1C(=O)Nc1nc(-c2ccc(Br)cc2)ns1	inactive
